From PubChem
Sampled rows, rich in hits. Any-hit rate of the full collection: about 12%.
BAZ2B inh – blocks human BAZ2B | Q9UIF8 | AlphaScreen BAZ2B-H3K14Ac peptide displacement | Potency, µM (series often up to 114 µM), without a hit: at the top dose activity change, negative = inhibition, hits mostly inhibitors | 360,000 tested, 4.4% active | AID 504333; also: % is scaled to controls: 0 for no effect and ±100 for the full control effect; nearly all actives have a fitted effect of over 60% in size
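Multi-concentration screen (max 110 uM) measuring displacement of acetylated histone H3 peptide from BAZ2B by AlphaScreen, using 50 nM protein, 50 nM peptide and 10 ug/mL streptavidin donor plus Ni-chelate acceptor beads.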
Sfp PPTase inh – blocks B. subtilis Sfp PPTase activity. Q9F4F7. Biochemical Sfp PPTase activity, qHTS. Potency, µM, for the others: largest response in the series, negative = inhibition, most hits filed as inhibitors. 310,000 tested, 3.5% active;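 also: the enzyme is Sfp with the accession as filed and its product quenches rhodamine fluorescence; 0% = enzyme reaction without inhibitor and -100% = no enzyme wells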
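Compounds were incubated with enzyme (final 15 nM) for 15 min at room temperature before substrate addition started the reaction. Fluorescence at 525 nm excitation, 598 nm emission was recorded immediately and after 30 minutes.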
L3MBTL1 inh – L3MBTL1 (human) inhibition. Q9Y468. AlphaScreen L3MBTL1–H3K9me1 peptide binding. Potency, µM (top dose mostly 57.1 µM), inactives show at the highest dose activity, negative = inhibition, hits mostly inhibitors. 230,000 tested, 0.66% active; also: % is scaled to controls: 0 for no effect and ±100 for the full control effect; nearly all actives have a fitted effect of over 60% in size
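Displacement of a biotinylated histone H3(1-15) peptide monomethylated at Lys9 (75 nM) from L3MBTL1 (50 nM) was measured by AlphaScreen after a 30 min room-temperature compound incubation; cefsulodin titration served as intraplate control.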
HP1b chromo inh – HP1-beta chromodomain-methylated histone interaction inhibition | P83916 | AlphaScreen HP1-beta / biotin-H3K9me3 peptide binding | Potency, µM (top dose mostly 114 µM), for inactives: at the highest dose activity change, negative = inhibition, most hits filed as inhibitors | 390,000 tested, 0.56% active | AID 540317; also: nearly all actives have a fitted effect of over 70% in size
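Compound inhibition of the preformed complex between 50 nM HP1-beta and 50 nM biotinylated H3K9me3 peptide was read by AlphaScreen. Buffer was PBS pH 7.4 with 0.01% Tween-20. Incubations ran 30 min at room temperature, with 10 ug/mL donor/acceptor beads.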
JMJD2A Tudor – inhibitors of human JMJD2A Tudor domain | 390,000 tested, 4.4% active | O75164 | AlphaScreen JMJD2A-Tudor / H3K4me3 peptide binding | Potency, µM (doses to about 114 µM), without a hit: at the highest dose activity change, negative = inhibition, actives largely listed as inhibitors | AID 504339; also: % is scaled to controls: 0 for no effect and ±100 for the full control effect; nearly all actives have a fitted effect of over 50% in size
Target sequence (O75164 whole entry, looked up, the tested form may be a part): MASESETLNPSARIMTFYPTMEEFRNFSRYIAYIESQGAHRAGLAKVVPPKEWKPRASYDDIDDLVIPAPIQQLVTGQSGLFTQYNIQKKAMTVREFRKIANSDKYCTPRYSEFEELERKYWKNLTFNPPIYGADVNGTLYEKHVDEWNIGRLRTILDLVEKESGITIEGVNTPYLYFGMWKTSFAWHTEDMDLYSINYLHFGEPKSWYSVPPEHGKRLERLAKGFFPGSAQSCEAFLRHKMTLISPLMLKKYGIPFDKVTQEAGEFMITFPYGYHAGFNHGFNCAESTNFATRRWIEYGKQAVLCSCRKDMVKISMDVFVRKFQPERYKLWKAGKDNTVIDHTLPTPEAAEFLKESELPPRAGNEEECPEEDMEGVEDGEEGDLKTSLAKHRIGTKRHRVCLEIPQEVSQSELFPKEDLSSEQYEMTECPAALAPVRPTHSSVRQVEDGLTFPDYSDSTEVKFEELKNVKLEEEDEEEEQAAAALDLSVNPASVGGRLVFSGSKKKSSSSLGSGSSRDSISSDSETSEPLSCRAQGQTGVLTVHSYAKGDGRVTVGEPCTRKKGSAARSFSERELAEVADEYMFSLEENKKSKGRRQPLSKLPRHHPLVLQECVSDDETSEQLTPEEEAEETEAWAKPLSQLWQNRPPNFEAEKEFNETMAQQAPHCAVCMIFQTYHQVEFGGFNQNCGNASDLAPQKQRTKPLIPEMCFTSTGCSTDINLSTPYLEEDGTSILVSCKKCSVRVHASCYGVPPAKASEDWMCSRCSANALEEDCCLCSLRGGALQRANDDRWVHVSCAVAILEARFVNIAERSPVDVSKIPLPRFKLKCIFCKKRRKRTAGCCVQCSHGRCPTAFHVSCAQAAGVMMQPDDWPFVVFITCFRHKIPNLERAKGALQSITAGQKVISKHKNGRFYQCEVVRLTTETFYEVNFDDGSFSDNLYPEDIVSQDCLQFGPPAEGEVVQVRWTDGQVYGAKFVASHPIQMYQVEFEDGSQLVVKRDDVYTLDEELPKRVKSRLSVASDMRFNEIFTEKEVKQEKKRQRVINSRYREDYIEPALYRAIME
G9a block – G9a (human) methyltransferase inhibition. Q96KQ7. 350,000 tested, 8.8% active. Potency, µM (top dose mostly 102 µM), without a hit: at the top dose activity, negative = inhibition, hits mostly inhibitors. G9a H3K9 monomethylation, AlphaScreen, 2 h. AID 504332; also: % is scaled to controls: 0 for no effect and ±100 for the full control effect; nearly all actives have a fitted effect of over 75% in size
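Compounds were preincubated with 20 nM G9a for 15 min, after which biotinylated H3K9 peptide (500 nM) and SAM (20 uM) started a 2 h room-temperature reaction. Monomethylated product was quantified by antibody-based AlphaScreen chemiluminescence.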
Active calls of the source: *; ? = inconclusive; · = no result shown; [ ] = remark or other dose. Calls follow the shape of the dose curve; as a rule, active = well fitted curve in the direction sought with a large enough effect; inconclusive = small, poorly fitted or top-dose-only effect, or another doubt; inactive = no such curve, though single readings can be large; an effect the other way counts as inactive or inconclusive. Potency is read from the fitted curve at half-maximal effect.

SMILES	BAZ2B inh	Sfp PPTase inh	L3MBTL1 inh	HP1b chromo inh	JMJD2A Tudor	G9a block
COc1ccc(CNC(=O)CCC(=O)N2CC3CCCN3c3ccccc32)cc1 (stereo not given)	-37%	·	·	-5%	?	-14%[59 µM]
O=C(O[C@H]1CN2CCC1CC2)N1CCc2ccccc2[C@@H]1c1ccccc1	·	3%	·	·	·	-44%[12.7 µM]
Cc1cc(NC(=O)CCOc2ccc(F)cc2)no1	-9%	-5%	1%	36%	-1%	56µM*
COCCn1c(=O)c(-c2ccc(Cl)cc2)nc2cnc(N3CCNCC3)nc21	·	0%	·	·	·	-4%[0.501 µM]
NC(=O)C1CCN(c2nc(-c3ccccc3C(F)(F)F)cs2)CC1	-37%	·	?	11%	79µM*	-10%[12.7 µM]
CCOc1ccc(CCNC(=O)c2cn(CC)c3ccc(S(=O)(=O)N4CCc5ccccc5C4)cc3c2=O)cc1OCC	·	·	·	8%	?	-22%[59 µM]
Cc1ccc(OCCOCCN2CCCC2)c(Br)c1	56µM*	-10%	0%	?	28µM*	35µM*
CCCCN1C(=O)/C(=C/C=C2\SCCN2C)SC1=S	10µM*	-20%	?	28µM*	35µM*	13µM*
O=C(Nc1sc2c(c1C(=O)NCc1cccnc1)CCCC2)c1cc(=O)c2ccccc2o1	-4%	·	·	37%	-9%	3%[59 µM]
CCN1C(=O)CCCc2ccccc21	-14%	6%	8%	35%	-1%	-43%
CCc1cccc(NC(=O)Cn2c3[n+](c4ccc(C(F)(F)F)cc42)CCCCC3)c1	-6%	-41%	9%	-10%	-16%	5.6µM*
Cn1cnnc1SCC(=O)c1ccc(O)c(O)c1	?	?	-5%	18%	-8%	7.1µM*
CCOc1ccc(CN2CCSCC2)cc1	?	-4%	0%	?	3.5µM*	?
O=C(O)c1ccc2cccc(O)c2n1	?	2.8µM*	8%	33%	-6%	·
Cc1ccc(SCCOCCN2CC(C)OC(C)C2)cc1 (stereo not given)	10%	11%	·	20%	-9%	?
O=C(NCCc1ccccc1)c1ccc(CSc2nc3ccncc3n2Cc2ccc(F)cc2)cc1	-8%	·	·	45%	-11%	2%[59 µM]
Cc1ccc(C(=O)NC2(C(F)(F)F)N=C(c3ccccc3)N(Cc3ccccc3)C2=O)cc1 (stereo not given)	-18%	·	·	37%	-17%	-1%[59 µM]
CCOc1ccc(C(=O)CCN2CCCCCC2)cc1	0%	?	3%	28%	-9%	5µM*
CCn1c2ccccc2c2nnc(SCC(=O)NC3CCS(=O)(=O)C3)nc21 (stereo not given)	-31%	-5%	-14%	24%	-14%	40µM*
O=C(Cn1c2[n+](c3ccc(C(F)(F)F)cc31)CCCCC2)Nc1ccccc1	0%	?	44%	12%	-6%	?
CCOC(=O)CN1C(=O)S/C(=C/c2ccc(OC)c([N+](=O)[O-])c2)C1=O	6%	11%	-11%	28%	3%	25%[59 µM]
N#CCCN(Cc1cccnc1)C(=S)NCc1ccco1	-15%	25µM*	·	2%	-2%	20µM*
CCOc1ccc(S(=O)(=O)N2CCN(c3ccc(C)cc3C)CC2)c2ccccc12	-15%	·	·	43%	3%	6%[59 µM]
COc1ccc(OC)c(NC(=O)C2CCN(S(=O)(=O)c3ccc4c(c3)OCCO4)CC2)c1	0%	·	1%	11%	-22%	50µM*
CCOc1cc(CNc2ccccc2)cc(Br)c1OCc1ccccc1F	4%	1%	·	73%	10%	13%[12.7 µM]
SMILES	BAZ2B inh	Sfp PPTase inh	L3MBTL1 inh	HP1b chromo inh	JMJD2A Tudor	G9a block
Cc1cccc(C)c1NC(=S)N/N=C1\CC2CC=CC12 (stereo not given)	-27%	?	·	?	-34%	13µM*
O=S(=O)(O)c1cc(O)c2cc(Nc3ccccc3)ccc2c1	·	·	·	35µM*	14µM*	·
CCOC(=O)NC1(Nc2cccc(Cl)c2)Oc2ccccc2O1	3%	?	-11%	?	40µM*	2µM*
CC(C)(C)C(=O)NC(=S)N1CCc2ccccc21	?	-27%	-10%	-22%[57 µM]	-29%	20µM*
CC(C)(C)OC(=O)N[C@@H](CCCCNC(=O)OCc1ccccc1)c1nnc([C@H](CCCCNC(=O)OCc2ccccc2)NC(=O)OC(C)(C)C)o1	3%	11%	·	27%	-25%	-5%[59 µM]
CCN(CC)C(=O)CSc1nnc(-c2ccco2)n1Cc1ccco1	-10%	-4%	-4%	24%	-19%	40µM*
Cc1ccccc1-n1c(N)cc(=O)[nH]c1=S	-1%	7%	·	2%	-12%	-15%[59 µM]
O=C(Nc1ccccc1-c1nc2ccccc2s1)c1ccc(F)cc1	50µM*	·	·	39%	8%	5%[59 µM]
CCc1c(C)sc2c1CCN(Cc1cccc(F)c1)C2c1ccccc1 (stereo not given)	?	·	·	-2%	?	-50%[59 µM]
N#Cc1ccc(S(=O)(=O)N2CCN(S(=O)(=O)c3ccc4c(c3)OCCO4)CC2)cc1	·	·	·	·	-2%	·
COC(=O)c1ccccc1S(=O)(=O)N(CCCN1CCOCC1)Cc1cccs1	50µM*	4%	17%	?	7.9µM*	7.9µM*
c1ccc(COc2cccc(CN3CCc4ccccc4C3)c2)cc1	7%	-3%	39%	21%	56µM*	·
Cc1nn(-c2ccccc2)c(Cl)c1C(=O)OCC(=O)NCCc1ccc(S(N)(=O)=O)cc1	-24%	·	12%	21%	-17%	50µM*
CN(C)S(=O)(=O)c1ccc(S(=O)(=O)N(CC(=O)Nc2ccccc2)CC2CCCO2)cc1 (stereo not given)	-5%	-2%	-1%	21%	-5%	32µM*
CCOC(=O)c1c(C)c(-c2ccccc2)n(CC(=O)N2CCN(C)CC2)c1C	-7%	-3%	·	10%	-29%	71µM*
CCOC(=O)c1ccc(N2NC(=O)/C(=C/c3ccc(OC(=O)c4ccco4)c(OC)c3)C2=O)cc1	?	?	-19%	·	·	32µM*
Cn1nc(C(F)(F)F)c(-c2ccccc2)c1NC(=O)c1nccnc1C(=O)O	79µM*	-15%	·	35%	?	·
COc1ccc(-c2nc3cnc(N(C)C)nc3n(C3CC3)c2=O)cc1	·	-5%	·	·	·	-3%[0.501 µM]
c1cncc(-c2cc(NCc3cccs3)ncn2)c1	·	-26%	·	·	·	2%[0.501 µM]
Cc1nnc(NC(=O)COc2ccccc2)s1	-6%	6%	·	9%	-26%	?
OCCNCCSc1ccc(Cl)cc1	56µM*	-8%	11%	-27%	22µM*	50µM*
Cn1ccc2cc(-c3csc(N4CCC(C(N)=O)CC4)n3)ccc21	50µM*	·	-5%	50%	-7%	-25%[12.7 µM]
